In the library only some 5.6% were active in any assay of this set; here they are far more common.
Six1-Eya2 inh = qHTS Assay for Inhibitors of the Six1/Eya2 Interaction; Homeobox protein SIX1 (Homo sapiens) + Protein phosphatase EYA2 (Homo sapiens), …; AlphaScreen GST-Six1/His-Eya2 binding, biochemical; hits give low values; activity change, % (no concentration beside the values); 0.56% of 360,000 active; AID 651725, 2012; in the data active = activity change below about -65%; inconclusive = mostly about -30% to -63%
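GST-Six1 + His-Eya2 (5X stock: 250/500 nM); Tris pH 8.0, 300 mM NaCl, 0.05% BSA, 0.02% Tween 20; GSH donor/Ni acceptor beads; 1 h 37 °C dark; AlphaScreen readout.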
RORgamma inh = qHTS for inhibitors of ROR gamma transcriptional activity | Nuclear receptor ROR-gamma (Mus musculus), P51450 | Drosophila S2 Gal4-RORgamma UAS-luciferase reporter, 20 h | Potency, µM (top dose mostly 53.6 µM), for the others: at the top dose activity change, negative = inhibition, usual class: inhibitors | 5.4% of 310,000 active; note: potency is the fitted concentration of half-maximal effect; nearly all actives have a fitted effect of over 60% in size
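Drosophila Schneider cells stably carrying a metallothionein-driven Gal4 DBD–ROR gamma fusion and a UAS-Photinus luciferase reporter were exposed to compound for 1 hr, then induced with copper sulfate (700 uM final) for 20 hr at ambient temperature before luminescence reading.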
CtBP-E1A inh = qHTS Assay for Inhibitors of the CtBP/E1A Interaction | AID 651724, 2012 | 0.49% of 340,000 active | activity change, % (concentration not given with the values) | AlphaScreen GST-E1A/His-CtBP binding, 1536-well; hits give low values; in the data active = activity change below about -65%; inconclusive = mostly about -30% to -63%
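GST-E1A and His-tagged CtBP (125 nM each as 5X stock) were preincubated with pin-transferred compound for 2 h at 37 °C in the dark, then glutathione donor and nickel acceptor beads were added for 1 h before AlphaScreen reading.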
PKM2 act = qHTS Assay for Activators of Human Muscle isoform 2 Pyruvate Kinase; Pyruvate kinase PKM (Homo sapiens), P14618; purified PKM2, Kinase-Glo ATP luminescence, activation; response scale: 0% is enzyme alone, no compound; Potency, µM (doses to about 57.5 µM), for the others: at the top dose activation, usual class: activators; 0.34% of 260,000 active; AID 1631, 2009; note: potency is the fitted concentration of half-maximal effect; nearly all actives have a fitted effect of over 55% in size
Target sequence (P14618 whole entry, looked up, canonical isoform): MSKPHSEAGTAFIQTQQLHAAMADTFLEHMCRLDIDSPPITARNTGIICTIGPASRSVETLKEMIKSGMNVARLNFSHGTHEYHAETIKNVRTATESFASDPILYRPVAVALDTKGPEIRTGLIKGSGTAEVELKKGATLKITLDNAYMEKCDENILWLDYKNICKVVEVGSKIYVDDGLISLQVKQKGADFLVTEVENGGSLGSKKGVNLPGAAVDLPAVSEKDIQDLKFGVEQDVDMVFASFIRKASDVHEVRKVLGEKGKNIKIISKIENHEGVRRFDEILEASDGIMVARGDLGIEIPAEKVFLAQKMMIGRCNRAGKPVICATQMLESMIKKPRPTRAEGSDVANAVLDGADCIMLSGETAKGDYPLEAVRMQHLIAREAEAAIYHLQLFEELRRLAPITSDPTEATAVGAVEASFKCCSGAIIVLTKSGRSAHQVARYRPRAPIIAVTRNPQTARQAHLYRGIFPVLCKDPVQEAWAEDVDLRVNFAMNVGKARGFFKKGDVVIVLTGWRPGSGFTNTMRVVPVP
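Kinase-Glo luminescence reports ATP generated from ADP (0.1 mM) and PEP (0.5 mM) by purified hPK-M2 after 1 h at room temperature, pH 7.2 imidazole buffer; intermediate enzyme activity allows detecting inhibitors and activators.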
Gal4-VP16 FLuc = VP16 counterscreen qHTS for inhibitors of ROR gamma transcriptional activity | Drosophila S2 Gal4-VP16 UAS-luciferase, luminescence, 20 h | Potency, µM (titrated, usually from 53.6 µM), for inactives: at the top dose activity, negative = inhibition, actives largely listed as inhibitors | 3.5% of 310,000 active;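 note: Gal4-VP16 expression switched on by copper sulfate through the metallothionein promoter; potency is the fitted concentration of half-maximal effect; nearly all actives have a fitted effect of over 50% in size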
An asterisk follows results filed as active; ? = inconclusive; · = no result shown; [ ] = remark or other dose. Unless noted, calls come from the whole dose curve; as a rule, active = well fitted curve in the direction sought with a large enough effect; inconclusive = small, poorly fitted or top-dose-only effect, or another doubt; inactive = no such curve, though single readings can be large; an effect the other way counts as inactive or inconclusive. % is set by controls: 0 for no effect and ±100 for the full control effect.

SMILES | Six1-Eya2 inh | RORgamma inh | CtBP-E1A inh | PKM2 act | Gal4-VP16 FLuc
COc1ccc(Cl)c2c1[nH]c1nc(SCc3ccccn3)nnc12 | -67* | 31% | ? | 21% | 29%[10 µM]
CCOC(=O)c1[nH]nc(-c2cc(CC)c(O)cc2O)c1-c1cscn1 | -6 | ? | -5 | 2% | 13µM*
COc1cc(SC)ccc1C(=O)Nc1ncc(C)s1 | 0 | 2.5µM* | · | -8% | ?
O=c1c(-c2ccccc2)c1-c1ccccc1 | · | ? | · | 1% | 0.79µM*
COc1ccccc1/C=C/c1nc2ccccc2c(=O)o1 | -2 | · | -4 | · | ·
CCN(CC)CC#CCOC(=O)[C@@](O)(c1ccccc1)C1CCCCC1 | · | -16%[16.9 µM] | · | · | -12%[17 µM]
CCOc1ccccc1N(CC(=O)Nc1cccc2ccccc12)S(C)(=O)=O | -2 | 3% | 11 | -2% | -6%
Cc1nnc(SCc2ccc(Cl)c(Cl)c2)s1 | 22 | 16% | 18 | 1% | 6%
COc1ccc(CC(N)c2csc(Nc3cc(NCc4ccco4)ncn3)n2)cc1 (stereo not drawn) | -65* | · | -74* | · | ·
O=C(CN(Cc1ccc(Cl)cc1)S(=O)(=O)c1ccccc1)NCC1CCCO1 (stereo not drawn) | 7 | 7% | 3 | 5% | -1%
O=C1C(Cl)=C(NCc2cccnc2)C(=O)c2ccccc21 | -17 | 10µM* | ? | · | ?
CN(NS(=O)(=O)c1ccc(F)cc1)c1ncc(C(F)(F)F)cc1Cl | 18 | 3.2µM* | -4 | 2% | 6.3µM*
CCn1c(COc2ccc(C)cc2)nnc1SCc1nc2ccccc2[nH]1 | -1 | 13µM* | 2 | 2% | ?
CCCCn1c(SCC(N)=O)nc2sc3c(c2c1=O)CCC3 | -2 | 12% | -2 | 1% | 13%
Cc1ccc2oc(Nc3nc(-c4ccccc4)cc(=O)[nH]3)nc2c1 | -2 | 2.8µM* | 1 | 0% | -14%
Cc1cc(C)cc(NS(=O)(=O)c2c(C(=O)N3CCOCC3)c(C)n(C)c2C)c1 | 1 | -8% | 1 | · | -5%
CCC(CC)c1ncc[nH]1 | 7 | -2% | · | 0% | -17%
S=C(NCCc1ccccc1)N1CCc2ccccc2C1 | 6 | ? | 7 | 2% | ?
Cc1cc(C)cc(NC(=S)NC(=O)C2CC2)c1 | 3 | 7.1µM* | 0 | -3% | 6.3µM*
CC(=O)O[C@H]1C[C@@]2(C)[C@@H](C[C@@H](O)[C@H]3[C@@]4(C)CC[C@@H](O)[C@@H](C)[C@@H]4CC[C@@]32C)/C1=C(\CCC=C(C)C)C(=O)O | -3 | · | 3 | · | ·
CC(C)Cn1c(-c2ccccc2)nc(=S)c2c1CCCC2 | 1 | 20µM* | -4 | -8% | -16%
c1ccc(COc2ccc(-c3sc(Nc4ccccc4)n[n+]3-c3ccccc3)cc2)cc1 | · | -31% | · | 2% | ?
Cc1cc(-c2n[nH]c(=S)n2/N=C/c2cccc(O)c2)n[nH]1 | 4 | 3% | -3 | -2% | 0%
COc1ccc(C(N)c2csc(Nc3ccc(C(=O)NCCCO)cn3)n2)cc1 (stereo not drawn) | -76* | · | -79* | · | ·
Nc1nc(N)nc(-c2cc(O)ccc2O)n1 | -10 | · | -13 | · | ·
SMILES | Six1-Eya2 inh | RORgamma inh | CtBP-E1A inh | PKM2 act | Gal4-VP16 FLuc
Cc1cccc(NC(=O)c2ccc3ccccc3n2)c1C | 26 | 1.8µM* | 8 | -2% | ?
COCCN(Cc1cc2cc(C)c(C)cc2nc1Cl)C(=O)Nc1ccccc1 | -6 | 9% | -3 | -14% | ?
COc1cc2c(cc1OC)C(c1ccccc1)CN(C)CC2 (stereo not drawn) | · | -31% | · | · | 0%
C/C(=N\NC(=O)c1cc(-c2cccc([N+](=O)[O-])c2)n[nH]1)c1ccccc1O | -2 | 3.2µM* | -5 | -6% | 18µM*
O=C(NNC(=S)Nc1ccccc1)NNC(=S)Nc1ccccc1 | 5 | -20% | 1 | -1% | -19%[10 µM]
N#Cc1c(Cl)nsc1NN | -19 | ? | -4 | -25% | -4%
O=C(CCC1CCCCC1)NCCS(=O)(=O)N1CCN(c2ccccc2)CC1 | 22 | · | 2 | · | ·
NC(=O)NC(CC(=O)N1CCc2ccccc2C1)c1ccc(Cl)cc1 (stereo not drawn) | -6 | 24% | -5 | -10% | 6%
O=C(CCCCC(=O)NN=Cc1ccccc1O)NN=Cc1ccccc1O | -15 | · | -13 | · | ·
Cc1ccc2c(C)nc(SC(C(=O)c3ccccc3)c3ccccc3)nc2c1 (stereo not drawn) | 2 | ? | 9 | 4% | 20µM*
O=Nc1c(O)[nH]c2ccc(F)cc12 | -13 | -19% | -5 | 19% | 0%
CCOC(=O)N1CCN(C(=O)/C(=C/c2ccc(F)cc2)NC(=O)c2ccccc2)CC1 | -1 | · | 1 | -1% | ·
Cc1cc(C)c(S(=O)(=O)N(C2=NCCS2)S(=O)(=O)c2c(C)cc(C)cc2C)c(C)c1 | -6 | 16µM* | 5 | 4% | -8%
N#CCCCCn1c(-c2cncs2)nc2ccccc21 | -4 | -23% | -2 | -17% | 7%
COc1ccc(C2CC(c3cccs3)=NN2C(=S)Nc2ccccc2)cc1OC (stereo not drawn) | -14 | 19% | -16 | -11% | 2%
COCCCNC(=S)NNC(=O)C1CC1c1ccc(C(C)(C)C)cc1 (stereo not drawn) | -2 | 4.5µM* | · | 5% | -13%
CCCC(=O)OCCNc1cc(Sc2nccn2C)c2nonc2c1[N+](=O)[O-] | ? | 5.6µM* | -1 | ? | 5µM*
CN(CC(=O)Nc1ccc(Cl)cc1)CC(=O)Nc1sc2c(c1C(N)=O)CCC2 | -23 | · | -4 | · | ·
C/C(CC(=O)Nc1ccc(Cl)c(Cl)c1)=N\NC(N)=S | -7 | 5.6µM* | -2 | 8% | 11µM*
NC(=S)N=Nc1c(O)cc(O)c2[nH]c(=O)ccc12 | -85* | · | -3 | · | ·
CC(=O)NCCCC[C@H](NC(=O)OC(C)(C)C)C(=O)Nc1ccc2c(C(F)(F)F)cc(=O)oc2c1 | · | 2% | · | · | -2%
Cc1ccc(Cn2cc(CCC(=O)O)c3ccccc32)cc1 | 3 | 36% | -65* | · | -3%
O=C(N/N=C/c1cccc2ccccc12)c1cc2ccccc2o1 | -20 | · | -21 | 1% | ·
COC(=O)C1(C(=O)OC)C/C=C\C/C=C\c2ccccc2[C@@H]1C[N+](=O)[O-] | · | 0% | · | · | -6%
COc1ccc(/C=C/C(=O)c2ccc(C)c([N+](=O)[O-])c2)cc1O | 6 | -84% | 23 | -19% | 16µM*
Cc1ccc(C2=NNC(C(O)C(O)C(O)C(O)CO)S2)cc1 (stereo not drawn) | 1 | ? | -7 | 4% | -17%
CCN(CC)CCCN=Cc1c(-c2ccccc2)[nH]n(-c2nc3ccccc3s2)c1=O | 7 | ? | 0 | -10% | -7%

Source: PubChem BioAssay (National Center for Advancing Translational Sciences (NCATS))
